FMDV inh – antivirals against foot and mouth disease virus; Potency, µM (highest dose often 57.9 µM), inactives show at the top dose activity change, negative = inhibition, actives largely listed as inhibitors; FMDV antiviral cell-based qHTS; hit rate 1.2% among 410,000; calls by dose curve; tested in HEK293T cells; also: read-out not given here; nearly all actives have a fitted effect of over 45% in size
Lassa entry inh – Lassa virus entry inhibition. Lassa virus pseudotype entry inhibition, cell reporter. hit rate 1.2% among 300,000. Potency, µM (series often up to 37.9 µM), for inactives: at the highest dose activity change, negative = inhibition, actives largely listed as inhibitors; calls by dose curve; tested in HEK293 cells; also: nearly all actives have a fitted effect of over 50% in size
RE007 growth inh – less growth of the S. pombe RE007 Vpr strain; S. pombe RE007 Vpr strain, BacTiter-Glo ATP luminescence, 24 h; Potency, µM (series often up to 92.2 µM), for inactives: top-dose activity change, negative = less growth, most hits filed as inhibitors; hit rate 0.21% among 360,000; AID 651644; active = well fitted falling curve with a large enough effect; inconclusive = small, poorly fitted or top-dose-only effect; inactive = no such curve, though single readings can be large or run the other way; also: nearly all actives have a fitted effect of over 50% in size
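Fission yeast RE007 carrying one integrated HIV-1 vpr copy, seeded at OD 0.01 in PMG+AL medium with 23 nL pinned compound. Grown 24 h at 30 degrees; viability read by BacTiter-Glo luminescence after 5 min.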
HCV inhibitor – inhibitors of hepatitis C virus infection. Potency, µM (doses to about 41.8 µM), for inactives: top-dose activity change, negative = inhibition, hits mostly inhibitors. Huh7.5.1 HCVcc-Cre infection, luciferase reporter, 44 h. AID 651820. hit rate 3.4% among 340,000
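Whole-lifecycle infectious HCVcc-Cre system; cells 1,000/well, compound then virus (~0.5 moi) added 4 h after plating, 44 h culture. Luciferase read 15 sec following 15 min substrate incubation, room temp.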
MARV entry inh – Marburg virus entry inhibition; Marburg virus pseudotyped entry inhibition, cell reporter; hit rate 1.8% among 300,000; AID 540276; Potency, µM (top dose mostly 37.8 µM), for inactives: at the top dose activity change, negative = inhibition, most hits filed as inhibitors; calls by dose curve; tested in HEK293 cells
Sm TGR block – S. mansoni TGR enzyme inhibition; Q962Y6; purified TGR, DTNB reduction, TNB absorbance 405 nm; Potency, µM (series often up to 114 µM), for the others: at the top dose activity change, negative = inhibition, hits mostly inhibitors; hit rate 3% among 360,000; AID 485364; also: nearly all actives have a fitted effect of over 60% in size
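First, TGR (20 nM dispensed) and NADPH were mixed with compound. Second, a 15 min room-temperature incubation followed. Third, further NADPH and then DTNB were added to start the reaction. Finally, TNB absorbance was monitored kinetically.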
Starred values were filed as active, the others as inactive; u = inconclusive; x = no result shown; [ ] = another dose, or the depositor's remark. Rows were chosen to be rich in hits. Some 7.2% of all compounds tested hit in one or more screens of this group. Unless noted, calls follow the shape of the dose curve; as a rule, active = well fitted curve in the direction sought with a large enough effect; inconclusive = small, poorly fitted or top-dose-only effect, or another doubt; inactive = no such curve, though single readings can be large; an effect the other way counts as inactive or inconclusive. % is scaled to controls: 0 for no effect and ±100 for the full control effect; potency is read from the fitted curve at half-maximal effect.

SMILES	FMDV inh	Lassa entry inh	RE007 growth inh	HCV inhibitor	MARV entry inh	Sm TGR block
Cc1ccc(S(=O)(=O)C(CNC(=O)C(=O)NCc2ccc(Cl)cc2)c2cccs2)cc1 (configuration not stated)	-8%	-15%[46.1 µM]	x	x	x	22µM*
COc1ccc(C2CC(=O)c3c(C)nc(N4CCN(Cc5ccccc5)CC4)nc3C2)cc1OC (configuration not stated)	11µM*	8.2µM*	3%	3.5µM*	18µM*	-10%
CC1CCCCN1CC(=O)c1c[nH]c2ccccc12 (configuration not stated)	4%	2%	9%	19%	u	-31%
CC1=CC(c2ccc(Cl)cc2)n2nc(NC(=O)CCCC(=O)O)nc2N1 (configuration not stated)	-9%	10%[46.1 µM]	8%	9%	u	22µM*
O=Cc1[nH]c2ccccc2c1N(C(=O)CCl)c1ccccc1	u	-8%	3%	u	u	0.89µM*
O=C1CS/C(=N\N=C\c2ccco2)N1c1ccccc1	-1%	-23%[46.1 µM]	-15%	-10%	u	14µM*
CCOc1ccc(/C=C2\SC(=S)NC2=O)cc1OC	13%	3%	-23%	-2%	7%	-8%
COc1ccc(N2C(=O)CC(N3CCN(c4ccccc4F)CC3)C2=O)cc1 (configuration not stated)	x	3%	-24%	-8%	15%	u
O=C(NCCO)C(=O)Nc1c2c(nn1-c1ccc(F)cc1)CSC2	-10%	-11%[46.1 µM]	x	x	x	-20%
Cc1ccc(-c2nnn(CC(=O)N(Cc3ccco3)C(C(=O)NC(C)(C)C)c3ccc(C)o3)n2)o1 (configuration not stated)	-18%	u	-6%	11µM*	u	-9%
c1cn(-c2ncnc3ccc(-c4ccoc4)cc23)cn1	28µM*	x	x	x	x	x
C=CCOC(=O)C1(C(NC(=O)OC)c2ccccc2)C(=O)Cc2ccccc21 (configuration not stated)	x	x	x	x	-21%[14.2 µM]	x
CCc1nc2ccc(C(=O)NC3CCN(Cc4ccccc4)CC3)cn2c1N(CC)Cc1cccc(Br)c1	-24%	x	-20%[18.4 µM]	x	x	x
Cc1cccc(NC(=O)CN2C(=O)N/C(=C/c3ccc(C)o3)C2=O)c1	-5%	15%	-13%	-24%	u	50µM*
CCCCN(CC)Cc1ccc(CNS(=O)(=O)c2cc3c(cc2Cl)NC(=O)CO3)o1	12%	3%[46.1 µM]	x	x	x	-18%
CC1CCN(c2ccc(NC(=S)NC(=O)c3ccco3)cc2)CC1	-1%	0%	-4%	-9%	-2%	u
COc1cccc(C(=O)N2CCC(C(=O)Nc3cccc(Cl)c3)CC2)c1	0%	-20%[46.1 µM]	x	x	-4%[46.1 µM]	8%
CCCCOC(=O)c1ccc(NC(=O)CSc2nc3c(c(=O)[nH]2)CCCC3)cc1	-14%	-16%[46.1 µM]	x	x	9%[46.1 µM]	0%
COc1ccccc1NC(=O)C1=C(C)NC(SCC(=O)c2ccccc2)=C(C#N)C1c1ccco1 (configuration not stated)	u	-5%	19%	7.9µM*	u	-1%
Clc1ccc(-c2noc(CSc3nnc(-c4ccncc4)n3-c3ccccc3)n2)cc1	25µM*	-28%	10%	4µM*	u	-24%
CCc1ccc(C(=O)c2cn(CC(=O)Nc3ccc4c(c3)OCO4)c3ccc(Cl)cc3c2=O)cc1	-18%	16%[46.1 µM]	x	x	11%[46.1 µM]	-3%
CC1CC(C)CN(c2ncc3c(n2)CC(c2ccccc2)CC3=O)C1 (configuration not stated)	0%	2.8µM*	13%	22%	-15%	9%
Cc1nnc(SCCn2c(N3CCC(Cc4ccccc4)CC3)nc3c2c(=O)[nH]c(=O)n3C)s1	u	u	-4%	u	u	3%
CN=c1scc(-c2ccccc2F)n1/N=C/c1ccc(O)c(O)c1O	3.5µM*	u	u	-22%	u	18µM*
C=CCNC(=O)Cc1c(OC)ccc2cc(Br)ccc12	u	x	2%	10µM*	-27%[46.1 µM]	x
CC(C)(C)OC(=O)C[C@@H]1C/C=C\C[C@@H](CC(=O)N(CCO)Cc2ccccc2)C(=O)N2CCC[C@H]2COC1=O	-22%	x	1%	-2%	x	x
COc1ccccc1CN1CCC(CNC(=O)c2cnn(-c3ccc(Cl)cc3)c2C2CCN(C(=O)OC(C)(C)C)CC2)CC1	0%	u	x	x	x	6%
